Only some compounds are listed: those with a hit (about 2.2% of all), similar ones and a draw of the others.
TRPM1 prom inh = inhibitors of MITF-dependent TRPM1 promoter reporter, primary screen, cell-based, SK-MEL-5, single point, luciferase; inhibition, % at 12.5 µM; SK-MEL-5 TRPM1 promoter luciferase, 24 h; AID 488899, 2010; 330,000 tested, 0.83% active;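 active = mean inhibition across replicates of 60% or more, whatever share of single replicates reaches that level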
EBV LMP1 NFkB = EBV LMP1-driven NF-kappaB luciferase reporter inhibitors, primary screen, cell-based, luminescence, single point; LMP1-induced NF-kappaB luciferase reporter cells; inhibition, % at 12.5 µM; 350,000 tested, 0.69% active; AID 504558, 2011; in the data active = inhibition above about 41%;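 also: 0% = neutral control wells and 100% = reference inhibitor control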
EWS-Fli block = EWS/Fli-driven NR0B1 reporter inhibitors, primary screen, A673 cells, NR0B1 luciferase, luminescence, MLPCN library; AID 651661, 2012; 350,000 tested, 0.67% active; inhibition, % at 12.6 µM; viability-normalised;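 active = mean inhibition of at least 50% after viability correction, with every replicate also passing that limit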;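 also: firefly luciferase signal divided by Alamar Blue viability fluorescence both relative to DMSO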
Shn3 inh set2 = reduction of Shn3 3'UTR firefly luciferase signal, primary screen, Schnurri-3 inhibitor project, cell-based, Clone20 osteoblasts, set 2; Clone20 osteoblast Shn3 3'UTR firefly luciferase, 24 h; inhibition, % at 12.5 µM; 360,000 tested, 0.52% active;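 active = mean inhibition of at least 75% with every replicate also reaching 75%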;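 also: 0% = median of neutral control wells and 100% = pilot-screen positive control compound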
LGR2 antag = inhibitors of bursicon-induced LGR2 CRE-luciferase signal, primary screen, cell-based, HEK293, CRE-luciferase reporter, bursicon stimulation. bursicon-stimulated, 4 h. 380,000 tested, 0.35% active. inhibition, % at 9.99 µM. Drosophila bursicon receptor LGR2 (rickets);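 active = drop in luminescence signal, shown as inhibition above about 50% in the replicate tests, limit read from the data, passing the limit was not always enough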;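 also: agonist challenge used bursicon conditioned medium at about half maximal strength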
PAX8 inh HTS = inhibitors of PAX8-driven TPO luciferase reporter, primary screen, RMG-I cells, single concentration; SteadyGlo, 24 h; inhibition, % at 12.6 µM; 360,000 tested, 1.2% active; AID 652154, 2013;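 active = mean replicate inhibition at least 60% with every replicate also reaching 60%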;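 also: luciferase light reporting Pax8 driven TPO promoter activity; plate controls were median of neutral control wells for no effect and mitoxantrone controls for full effect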
The depositor's hits bear a star; ? = inconclusive; · = not tested or not shown; ! = not confirmed by another sample.

SMILES	TRPM1 prom inh	EBV LMP1 NFkB	EWS-Fli block	Shn3 inh set2	LGR2 antag	PAX8 inh HTS
COc1cc(OC)c2cc(C(=O)N/N=C/c3cccc(OC)c3O)[nH]c2c1	54	-3	25	96*	30	29
O=C(COc1ccc(/C=N/NC(=O)c2cc3ccccc3o2)cc1Br)Nc1ccccc1	93*	6	·	37	·	·
C[C@@H]1CCCCO[C@@H](CN(C)CC2CCCCC2)[C@H](C)CN([C@H](C)CO)C(=O)c2cc(NC(=O)c3ccccc3)ccc2O1	·	·	12	·	5	14
O=C(Cn1cnc2c(nnn2-c2ccccc2)c1=O)NCc1ccco1	8	87*	1	-20	3	-8
CC(C(Sc1ccccc1N)c1ccccc1)[N+](=O)[O-] (stereo unspecified)	71*	5	-1	63	·	-66
CCCCCCOc1ccc(C(=O)NCCCn2ccnc2)cc1	12	2	24	8	·	26
COc1ccc(Br)cc1/C=N/NC(=O)c1ccc(COc2ccc3c(c2)CCC3)o1	-12	-7	·	-17	·	·
COc1cccc(-n2nnnc2S(C)(=O)=O)c1	78*	90*	·	97*	·	·
O=C(C[C@@H]1CC[C@H](NC(=O)Nc2ccccc2F)[C@@H](CO)O1)NCc1ccc(F)cc1	·	·	·	·	2	·
CCCCS(=O)(=O)/C=C\C=C/S(=O)(=O)CCCC	104*	92*	·	96*	·	·
CO[C@H]1CN(C)C(=O)c2ccc(NS(C)(=O)=O)cc2OC[C@@H](C)N(Cc2cncnc2)C[C@H]1C	·	·	-1	·	-4	·
C[C@@H]1CCCCO[C@H](CN(C)C(=O)C2CCCCC2)[C@H](C)CN([C@@H](C)CO)C(=O)c2cc(NC(=O)Nc3ccc(F)cc3)ccc2O1	·	·	8	·	3	39
O=C(C[C@H]1CC[C@H]2[C@@H](COC[C@@H](O)CN2Cc2ccncc2)O1)NCc1ccccc1Cl	·	·	·	·	-10	·
Cc1noc(C)c1S(=O)(=O)N(C)C[C@@H]1OCCCC[C@@H](C)Oc2ccc(NS(=O)(=O)c3ccc(Cl)cc3)cc2C(=O)N([C@H](C)CO)C[C@@H]1C	·	·	1	·	2	-5
COc1ccccc1C=NN=C(NN=Cc1ccccc1OC)NN=Cc1ccccc1OC	88*	37	4	43	46	26
C=C1C(=O)c2sccc2C(c2ccc(OC)c(OC)c2)C1COC(C)=O (stereo unspecified)	98*	79*	77*	99*	106*	115*
CC(=O)OCC(=O)[C@@]1(O)CC[C@H]2[C@@H]3CCC4=CC(=O)CC[C@]4(C)[C@H]3[C@@H](O)C[C@@]21C	-8	86*!	5	4	-27	10
COc1ccc(CC(=O)Nc2cccc(-c3nnc(-c4cccc(C)c4)o3)c2)cc1OC	-8	16	·	74	?	·
Cc1cccc(N(C(=O)CNC(=O)c2ccco2)C(C(=O)NC2CCCCC2)c2cccnc2)c1 (stereo unspecified)	5	2	2	-7	20	5
COc1cccc(C(=O)Nc2ccc3c(c2)C(=O)N(C)C[C@H](OC)[C@@H](C)CN(CC2CC2)[C@@H](C)CO3)c1	·	·	8	·	0	-6
CCn1c(=NC(=O)CS(=O)(=O)c2ccccc2)sc2cccc(OC)c21	-3	12	12	87*	8	-20
C[C@@H]1CN([C@H](C)CO)C(=O)Cc2cc(NS(=O)(=O)c3ccccc3)ccc2O[C@H]1CN(C)C(=O)NC1CCCCC1	·	·	4	·	14	-8
C[C@@H]1CN([C@H](C)CO)C(=O)c2ccccc2-c2ccccc2CO[C@@H]1CN(C)S(=O)(=O)c1ccc(C(F)(F)F)cc1	·	·	6	·	0	-14
CCOc1ccc(C)cc1S(=O)(=O)n1cnc2ccccc21	26	0	59*	-18	1	-2
C[C@H]1C[C@H]2[C@@H]3CCC4=CC(=O)C=C[C@]4(C)[C@@]3(F)[C@@H](O)C[C@]2(C)[C@@]1(O)C(=O)CO	-22	45*	-5	72	14	-23

Compound activity from PubChem BioAssay.
